# Laboratory results as given in PubChem BioAssay AID463173 (ICCB-Longwood Screening Facility, Harvard Medical School, 2010).
# The campaign covered roughly 52,000 compounds. About 4,300 (8.3%) were called active. No stated cut-off is given here; in the data, active means survival mostly below about 52% (no sharp cut-off); inactive means mostly above about 56%. Many of the other results were omitted from the sample, so actives are more common in it than they were.
# Tested on: DeltatarO mutant
# Test: growth inhibition of S. aureus wild type versus tarO mutant, primary screen, teichoic acid synthesis inhibitors, RN4220, OD600 (AID 463173)
# Conditions: OD600, 18 h, hits give low values, screened at 18.75 µg/mL (by protocol)
row,Compound,survival
1,CCOc1ccccc1NC(=O)CN1C=NS(=O)(=O)c2ccccc21,72% (inactive)
2,CCN(CC)c1ncnc2c1cnn2-c1cc(Cl)ccc1C,-5% (active)
3,CCOC(=O)c1ccc(NC(=O)Nc2cc3c(cc2N2CCCC2)n(C)c(=O)n3C)cc1,82% (inactive)
4,CCCCc1c(C(=O)O)cccc1C(=O)O,103% (inactive)
5,COc1cccc(NC(=O)/C(C#N)=C\c2cn(Cc3ccc(Cl)cc3)c3ccccc23)c1,77% (inactive)
6,Cc1cc(C(=O)Nc2ccc(C(C)C)cc2)c2c(C)nn(-c3ccccc3)c2n1,73% (inactive)
7,CCOc1ccccc1NC(=O)COc1cccc2c(=O)n(CCOC)ccc12,70% (inactive)
8,COCCCNC(=O)c1oc2c(c1C)-c1nn(Cc3ccccc3Cl)cc1CC2,66% (inactive)
9,Cc1c(C(=O)NCc2ccc(Cl)cc2)sc2nc3n(c(=O)c12)CCC3,102% (inactive)
10,O=C(CN1CCN(c2ncccn2)CC1)N(Cc1ccccc1)c1ccc(F)cc1,78% (inactive)
11,Cc1ccc(C)c(N2CCN(CCCNC(=O)c3ccc4nc(N5CCCCC5)sc4c3)CC2)c1,71% (inactive)
12,Clc1ccc(C(c2ccccc2)c2c[nH]c3ccccc23)s1 (configuration not stated),-3% (active)
13,Cc1ccc(C2=Nc3ccccc3N(CC(=O)Nc3cccc(F)c3)C(=O)C2)cc1C,79% (inactive)
14,CCCn1c(SCc2nc(-c3ccccc3OCC)no2)nnc1-c1ccc(Cl)cc1,43% (active)
15,COc1cccc(N2CC(NC(=O)C3CCCC3)CC2=O)c1 (configuration not stated),46% (active)
16,Cc1ccc2onc(CC(=O)N3CCN(c4ccccc4)CC3)c2c1,40% (active)
17,Cc1ccc(-c2nnc(Nc3ccccc3)c3ccccc23)cc1S(=O)(=O)N1CCN(C)CC1,86% (inactive)
18,COc1ccc(-c2cc(C(=O)Oc3ccc(Cl)cc3)c3ccccc3n2)cc1,49% (active)
19,Cc1c(NC(=O)c2cc3ccccc3o2)cccc1-c1nc2ccccc2o1,36% (active)
20,Cc1nc2nc(NC(=O)C(C)(C)C)[nH]n2c(=O)c1Cc1ccccc1,112% (inactive)
21,COc1ccc(CNC(=O)CCc2c(C)nc3c(c(C)nn3-c3ccccc3)c2C)cc1,78% (inactive)
22,CCOc1ccc(NC(=O)c2nc(S(=O)(=O)Cc3ccccc3F)ncc2Cl)cc1,11% (active)
23,CCOc1ccc(S(=O)(=O)Nc2ccc3c(c2)c(C(C)=O)c(C)n3S(=O)(=O)c2ccc(OCC)cc2)cc1,67% (inactive)

row,Compound,survival
1,CCOc1ccccc1CNC(=O)c1ccc2nc(Cc3ccc(OC)cc3)oc2c1,73% (inactive)
2,O=C(NCc1ccco1)c1ccc2c(c1)N(Cc1cccc(Cl)c1)C(=O)c1ccccc1S2(=O)=O,46% (active)
3,O=C(O)C1C2C=CC(C2)C1C(=O)N1CCN(Cc2ccccc2)CC1 (configuration not stated),59% (inactive)
4,O=C(Nc1cccc(C(F)(F)F)c1)Nc1ccc2snnc2c1,11% (active)
5,CCOC(=O)C1CCN(C(=O)CSc2n[nH]c(-c3ccccc3)n2)CC1,97% (inactive)
6,COc1ccc(Nc2nc3ccccc3nc2NS(=O)(=O)c2ccc(C)cc2)c(OC)c1,63% (inactive)
7,O=C(Oc1ccc2c(c1)OCO2)c1cccc(S(=O)(=O)N2CCCC2)c1,58% (inactive)
8,CCCN1C(=O)C(O)(CC(=O)c2ccc(C(C)C)cc2)c2ccccc21 (configuration not stated),142% (inactive)
9,COc1ccc(C)cc1NC(=O)c1cn(C)c(=O)c2cc(OC)c(OC)cc12,72% (inactive)
10,CCc1ccc(S(=O)(=O)c2nnn3c2nc(NCc2ccccc2)c2cc(Cl)ccc23)cc1,86% (inactive)
11,COc1ccc(-c2nc3nc(C)cc(Nc4ccc(C(C)=O)cc4)n3n2)cc1,54% (inactive)
12,CCOC(=O)c1ccccc1NC(=O)CCOc1ccccc1,22% (active)
13,CCCN(CCC)CCCNC(=O)Cn1ncc2c3ccccc3n(Cc3ccccc3F)c2c1=O,129% (inactive)
14,O=C(NC1CCCC1)c1ccc(CSc2nc3cccnc3n2Cc2ccc(F)cc2)cc1,63% (inactive)
15,COc1cc(OC)c(C2Nc3c(C)cccc3-c3cc(C)nn32)cc1OC (configuration not stated),184% (inactive)
16,Cc1ccc(C2=NC(c3ccc(F)cc3)=Nc3ccc(C)cc3N2)cc1,72% (inactive)
17,CCc1ccccc1NC(=O)CCCN1C(=O)CCn2nc(-c3cn(C)c4ccccc34)cc21,130% (inactive)
18,Cc1ccc(-c2nc3cc(NC(=O)c4cc5ccccc5o4)ccc3o2)cc1Cl,139% (inactive)
19,COc1ccccc1NC(=O)c1oc2ccccc2c1NC(=O)c1c(F)cccc1F,51% (inactive)
20,CC(C)CCn1c(=O)c2sccc2n2c(CCCC(=O)NCc3ccc(F)cc3)nnc12,88% (inactive)
21,N#C/C(=C\c1ccccc1F)c1nc2ccccc2c(=O)[nH]1,66% (inactive)
22,C=CCc1ccccc1OCCSc1nc(-c2ccc(C(C)(C)C)cc2)nc2cc(=O)[nH]n12,32% (active)
23,CCOc1ccc(/C=C/c2nc(C#N)c(NCc3ccc(OC)cc3)o2)cc1,68% (inactive)

row,Compound,survival
1,Cc1cccc(Cn2c(SCc3ccc(C(=O)NC4CCCCC4)cc3)nc3ccncc32)c1,75% (inactive)
2,CC(C)Oc1ccc(CNC(=O)c2ccc3nc(SCc4ccc(F)cc4)n(C)c3c2)cc1,101% (inactive)
3,O=C1OC2(CCCC2)OC(=O)C1=CNc1ccccc1,96% (inactive)
4,Cc1oc2cc3oc(=O)c(CC(=O)NCc4ccccc4)c(C)c3cc2c1C,73% (inactive)
5,COc1ccc(N2CCN(C(=O)c3cc4sccc4n3Cc3ccccc3)CC2)cc1,92% (inactive)
6,CCCCN(CCCC)S(=O)(=O)c1ccc(NC(=O)c2c(-c3ccccc3)noc2C)cc1,60% (inactive)
7,CC1CCc2c(sc3nc(-c4cc5ccccc5oc4=O)nc(Cl)c23)C1 (configuration not stated),61% (inactive)
8,Cc1nc2nc(C(F)(F)F)[nH]c2cc1Br,4% (active)
9,CCOc1ccc(CNC(=O)c2ccc3c(c2)sc2nc(-c4ccccc4)cn23)cc1,74% (inactive)
10,Cc1ccc(S(=O)(=O)Nc2cc3c(cc2C)n(C)c(=O)c(=O)n3C)cc1,-2% (active)
11,COC(=O)c1ccccc1NC(=O)c1cc(CN2CCCC2)on1,75% (inactive)
12,CCOc1ccc(C(=O)Nc2ccc(S(=O)(=O)N3CCOCC3)cc2)cc1OCC,72% (inactive)
13,CCOc1ccccc1CNC(=O)c1ccc2c(c1)sc1nc(-c3ccccc3)cn12,67% (inactive)
14,CCn1c(C)c(C)c2cc(C(=O)NCc3ccc(OC)cc3OC)ccc21,70% (inactive)
15,CCOc1cccc(CC(=O)NCc2ccc3c(c2)CCN3C(=O)c2cccc(C)c2)c1OCC,54% (inactive)
16,CCOc1ccccc1N1CC(c2nc3ccccc3n2CCCCOc2ccccc2)CC1=O (configuration not stated),59% (inactive)
17,COc1cc(OC)cc(C(=O)Nc2cc(-c3nc4ccccc4[nH]3)ccc2C)c1,44% (active)
18,Cc1c(CC(=O)NCc2ccccc2Cl)c(=O)oc2cc(O)ccc12,44% (active)
19,O=C(CSc1ccc(-c2cccs2)nn1)Nc1ccccc1,76% (inactive)
20,COc1ccc(N(C)S(=O)(=O)c2ccc3c(c2)n(C)c(=O)c(=O)n3C)cc1,86% (inactive)
21,COc1ccc(OC)c(NC(=O)c2c(NCc3sccc3C)sc3c2CCCCC3)c1,78% (inactive)
22,Cn1cc(S(=O)(=O)N2CCCC2)cc1C(=O)Nc1ccc(F)cc1F,77% (inactive)
23,COc1cc(CN(C(=O)c2ccc(Cl)cc2)C2CCS(=O)(=O)C2)cc(OC)c1OC (configuration not stated),69% (inactive)

row,Compound,survival
1,CCCN(CCC)C(=O)Cn1c(=O)n(CCCCCC(=O)NCc2ccccc2Cl)c(=O)c2sccc21,81% (inactive)
2,COc1cc2c(cc1OC)C(c1ccc(F)cc1)N(c1ccc(F)cc1)C(=O)C2 (configuration not stated),105% (inactive)
3,COc1ccc(CNC(=O)CCn2c(=O)c3cccn3c3ccc(F)cc32)cc1OC,91% (inactive)
4,NNc1nc(N2CCOCC2)nc(N2CCOCC2)n1,76% (inactive)
5,COc1ccc(-n2c(-c3ccc(C)cc3)cc3c2CC(C)(C)CC3=O)cc1Cl,80% (inactive)
6,Cc1c(NC(=O)c2cc(=O)c3ccccc3o2)c(=O)n(-c2ccccc2)n1C,67% (inactive)
7,CCC1CCCCN1C(=O)CSc1n[nH]c(-c2ccccc2Cl)n1 (configuration not stated),102% (inactive)
8,COc1ccc(OC)c(NC(=O)CN2C(=O)CCc3cc(S(=O)(=O)N4CCCCC4)ccc32)c1,32% (active)
9,CCCN(CCC)CC(O)Cn1cc(/C=C/C(=O)c2ccc(Br)cc2)c2ccccc21 (configuration not stated),66% (inactive)
10,COc1ccc(CN2C3CCCC2CC(NC(=O)NC2CCCCC2)C3)cc1 (configuration not stated),85% (inactive)
11,COc1cc2nc(NCc3ccccc3Cl)n3nc(-c4cccnc4)nc3c2cc1OC,105% (inactive)
12,CCc1ccc(NC(=O)CSc2cn(CC(=O)N3CCOCC3)c3ccccc23)cc1,86% (inactive)
13,Cc1ccc(S(=O)(=O)Nc2ccc3nc(-c4cccc(Cl)c4)oc3c2)cc1,28% (active)
14,CCC(C)n1c(=O)c2sccc2n2c(CCCC(=O)N3CCN(c4ccccc4)CC3)nnc12 (configuration not stated),89% (inactive)
15,CCOc1ccc(NS(=O)(=O)c2ccc3[nH]cc(C(=O)N(C)C4CCCCC4)c(=O)c3c2)cc1,76% (inactive)
16,O=C(CN1C(=O)COc2ccc(S(=O)(=O)N3CCOCC3)cc21)N1CCN(c2ccc(F)cc2)CC1,99% (inactive)
17,O=C(c1cc2c(s1)-c1ccccc1OC2)N1CCN(c2ccc(F)cc2)CC1,59% (inactive)
18,CCOC(=O)c1ccc(NC(=O)CC2Nc3cccc4cccc(c34)NC2=O)cc1 (configuration not stated),28% (active)
19,COc1cc(-c2noc(CN3CCN(c4cccc(Cl)c4)CC3)n2)cc(OC)c1OC,77% (inactive)
20,COc1ccccc1Nc1nc(Nc2cccc(C(F)(F)F)c2)nc(N2CCOCC2)n1,73% (inactive)
21,CCOC(=O)c1cc(-c2ccc(F)cc2)n(CC(=O)NC2CCCCCC2)c1C,76% (inactive)
22,Cc1cccc(NC(=O)CCN2CCC(C)CC2)c1,91% (inactive)
23,CCC(=O)N1c2ccccc2CC1C(=O)NCc1ccc(CC)cc1 (configuration not stated),100% (inactive)
